Compound activity: PubChem, Sanford-Burnham Center for Chemical Genomics
Shown are actives, neighbours in structure and some others; about 2.6% of the full set was active somewhere.
eIF4H FP inh – inhibitors of RNA binding by human eIF4H; eIF4H fluorescence polarization binding assay; AID 2012; hit rate 0.94% among 290,000; inhibition, % at 35 µM;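 note: calls also rest on retests at 20 µM and on dose response follow-up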
PABP polyA inh – PABP-poly(A) binding inhibition; P11940; PABP-poly(A) RNA binding, fluorescence polarization; calls only at 35 µM; hit rate 1% among 290,000; AID 2014;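 note: calls also rest on retests at 20 µM and on dose response follow-up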
A3A deaminase – blocks human APOBEC3A ssDNA deamination; hit rate 0.41% among 330,000; recombinant A3A, FAM/TAMRA ssDNA deamination fluorescence; P31941; inhibition, % at 20 µM;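 active = at least 40% inhibition at 20 µM here, with at most 30% in a related deaminase screen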
Target sequence (P31941 whole entry, looked up): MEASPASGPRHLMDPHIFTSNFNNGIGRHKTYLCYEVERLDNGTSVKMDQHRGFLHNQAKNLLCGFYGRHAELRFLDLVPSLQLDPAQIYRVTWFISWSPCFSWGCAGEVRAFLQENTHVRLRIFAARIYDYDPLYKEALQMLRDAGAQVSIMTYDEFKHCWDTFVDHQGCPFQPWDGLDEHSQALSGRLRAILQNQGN
PHOSPHO1 block – inhibitors of human PHOSPHO1 phosphatase. inhibition, % at 13.3 µM. Q8TCT1. recombinant PHOSPHO1, absorbance phosphatase assay. hit rate 1.1% among 290,000; in the data active = inhibition above about 60%
Target sequence (Q8TCT1 whole entry, looked up): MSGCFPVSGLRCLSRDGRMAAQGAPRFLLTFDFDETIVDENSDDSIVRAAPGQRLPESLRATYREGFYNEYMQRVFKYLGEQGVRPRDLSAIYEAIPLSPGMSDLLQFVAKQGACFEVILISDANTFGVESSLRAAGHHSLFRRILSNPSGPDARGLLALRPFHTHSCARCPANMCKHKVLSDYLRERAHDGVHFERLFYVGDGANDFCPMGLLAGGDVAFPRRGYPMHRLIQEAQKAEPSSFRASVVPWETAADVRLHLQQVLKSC
A3G deaminase – APOBEC3G (human) deaminase inhibition; recombinant A3G, ssDNA deamination FAM/TAMRA fluorescence; hit rate 0.28% among 330,000; Q9HC16; inhibition, % at 20 µM;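 active = inhibition of at least 40% at 20 µM, with no more than 30% in the related APOBEC3A deaminase screen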
MLLE-PAM2 inh – blocks PAM2 peptide binding to the PABP1 MLLE domain; P11940; inhibition, % at 20 µM; hit rate 0.36% among 360,000; GST-MLLE / FITC-PAM2 fluorescence polarization; in the data active = inhibition above about 35%, passing the limit was not always enough
APOBEC3A confirm – APOBEC3A (human) deaminase inhibition, confirmed. shares compounds with A3A deaminase. recombinant A3A, ssDNA deaminase UDG fluorescence assay. inhibition, % at 20 µM. hit rate 63% among 1,400. AID 493151;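 active = inhibition reaching a set limit, 80% of the first screen's cutoff, at 20 µM in any replicate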
UDG ctr A3A – UDG inhibition in APOBEC3A counter-screen; shares compounds with A3A deaminase; UDG counterscreen, FAM/TAMRA uracil oligo fluorescence; inhibition, % at 20 µM; 1,000 tested, under 10 active; AID 504714
Large screens that a line does not name were inactive (follow-up assays come after a bar, where shown). Unless noted, the rule behind the calls is not given here.

CCOC1=C2[C@H](c3ccccc3F)N(S(=O)(=O)c3ccc(C)cc3)C[C@H]2n2c(=O)n(-c3ccccc3)c(=O)n2C1	none (no result: eIF4H FP inh, PABP polyA inh, A3A deaminase, PHOSPHO1 block, A3G deaminase)
CCN1CCn2c3c(c4cccc(C)c42)CCCC31 (stereo not given)	none (no result: PHOSPHO1 block)
COc1ccc(NC(=S)NCCCN2CCCC2)cc1	A3A deaminase 41 | APOBEC3A confirm inactive | UDG ctr A3A inactive
CCOC(=O)Cn1c(C)[n+](C)c2cc(Cl)c(Cl)cc21	A3A deaminase 87 | APOBEC3A confirm 81 | UDG ctr A3A inactive
CCc1nc(CNC(=O)c2cc(OC)c(OC)c(OC)c2)no1	A3A deaminase 48 | APOBEC3A confirm 73 | UDG ctr A3A inactive
COc1cc(F)ccc1CN1CCC(C(=O)Nc2ccc(Oc3ccccc3)nc2)CC1	none
CCc1c(O)nc(SCC(=O)Nc2c(C)cccc2C)n(-c2ccc(F)cc2)c1=O	none (no result: eIF4H FP inh, PABP polyA inh, A3A deaminase, PHOSPHO1 block, A3G deaminase)
COc1ccc(CCNC(=O)CN(C2CCCCC2)S(C)(=O)=O)cc1OC	A3A deaminase 44.3 | APOBEC3A confirm 57.6 | UDG ctr A3A inactive
CCN1CCN(c2ccc(S(=O)(=O)N3CCCCC3)cc2NC(=O)/C=C/c2ccc(F)cc2)CC1	A3A deaminase 61 (no result: eIF4H FP inh, PABP polyA inh, PHOSPHO1 block) | APOBEC3A confirm 64 | UDG ctr A3A inactive
Cc1ccccc1NC(=O)C(=O)NNC(=O)COc1ccc2ccccc2c1	none
COc1ccc(/C=C2\SC(=S)N(C(Cc3ccccc3)C(=O)O)C2=O)cc1 (stereo not given)	none
O=C(/C=C/c1ccccc1)OCC(=O)N1CCCC1	none (no result: eIF4H FP inh, PABP polyA inh, PHOSPHO1 block)
Cc1cc(-c2n[nH]c(=S)n2Cc2ccco2)nn1C	none
CCOC(=O)C1=C(C)N=c2s/c(=C/c3ccc(OCC(=O)O)cc3)c(=O)n2C1c1ccc(F)cc1 (stereo not given)	none
Cc1ccc(NC(=O)C2CCCN2C(=O)c2cccs2)c(C)c1 (stereo not given)	A3A deaminase 51 | APOBEC3A confirm 59 | UDG ctr A3A inactive
NC(=O)C[N+]1(CC#CC(O)(c2ccccc2)c2ccccc2)CCCC1	A3A deaminase 51.0 | APOBEC3A confirm 70.5 | UDG ctr A3A inactive
C=CCNC(=O)c1ccccc1NC(=O)c1ccccc1N(C)S(C)(=O)=O	A3A deaminase 44 | APOBEC3A confirm inactive
CCOc1ccc(/C=C2\SC(=S)N(CCC(=O)Nc3ccccc3C(=O)O)C2=O)cc1	none (no result: PHOSPHO1 block)
CC(O)Cc1cn(CC(=O)N2CCNCC2)nn1 (stereo not given)	none
CCN1CCN(c2ccc(N3CCN(S(=O)(=O)c4cc([N+](=O)[O-])ccc4C)CC3)nn2)CC1	none (no result: eIF4H FP inh, PABP polyA inh, PHOSPHO1 block)
O=C(N/N=C/c1ccco1)c1cccc(NC(=O)c2cccc(Cl)c2)c1	none
C=C1CCN(c2ccc(C(=O)NCc3ccc(OC)cc3)cc2[N+](=O)[O-])CC1	none (no result: eIF4H FP inh, PABP polyA inh, PHOSPHO1 block)
O=C1OCCC1Sc1nc2ccccc2c(=O)n1Cc1ccccc1 (stereo not given)	none
Cc1ccc(NC(=O)C2CCN(C(=O)c3cccs3)CC2)c(C)c1	A3A deaminase 44 (no result: eIF4H FP inh, PABP polyA inh) | APOBEC3A confirm 67 | UDG ctr A3A inactive
CS(=O)(=O)c1ccc2nc(N)sc2c1	none
COc1cc(/C=N\NC(=O)c2ccc(Cl)cc2)ccc1Oc1ccc([N+](=O)[O-])cn1	A3A deaminase 48 (no result: eIF4H FP inh, PABP polyA inh) | APOBEC3A confirm 63 | UDG ctr A3A inactive
Cc1nc2ccccc2n1CC(O)COCC1CC=CCC1 (stereo not given)	none
Cn1cc(/C=C/c2cc[n+](C)cc2)c2cc(F)ccc21	eIF4H FP inh inconclusive, PABP polyA inh inconclusive (no result: A3A deaminase, A3G deaminase)
NC(=O)C[n+]1cccc(C(=O)Nc2ccccc2)c1	A3A deaminase 76 | APOBEC3A confirm 78 | UDG ctr A3A inactive
O=C(CSc1nnc(COc2ccccc2Cl)o1)NC(=O)NCc1ccco1	A3A deaminase 58.7 | APOBEC3A confirm 22.1 | UDG ctr A3A inactive
C[N+]1(CC(=O)OCCCc2ccccc2)CCCCC1	PABP polyA inh active, A3A deaminase 48.3 | APOBEC3A confirm 83.4 | UDG ctr A3A inactive
CC(C)NC(=O)C(C)N1CCN(S(=O)(=O)c2ccc3ccccc3c2)CC1 (stereo not given)	A3A deaminase 57.0 (no result: eIF4H FP inh, PABP polyA inh) | APOBEC3A confirm 59.4 | UDG ctr A3A inactive
CCCCn1c(N)c(N(CCOC)C(=O)COC(=O)COc2cccc(C(C)=O)c2)c(=O)[nH]c1=O	none (no result: eIF4H FP inh, PABP polyA inh, PHOSPHO1 block)
CCc1n(CC(O)COC2CCCCC2)c2ccccc2[n+]1C (stereo not given)	PABP polyA inh active, A3A deaminase 67 | APOBEC3A confirm 71 | UDG ctr A3A inactive
CCn1ncc(-c2ccnc3cc(C(=O)O)nn23)c1C	A3A deaminase 94 | APOBEC3A confirm 77 | UDG ctr A3A inactive
CC(=O)Nc1ccc(-c2csc(N/N=C(/C)c3ccccc3)n2)cc1	none
c1ccc(-c2nn3c(-c4ccco4)nnc3s2)nc1	none
C[n+]1ccc(/C=C/c2ccc(Br)cc2)cc1	A3A deaminase 51 | APOBEC3A confirm 82 | UDG ctr A3A inactive
CCC1N=C(SC)NC(C)=C1C(=O)c1ccccc1 (stereo not given)	A3A deaminase 48 | APOBEC3A confirm 35 | UDG ctr A3A inactive
Cc1ccc(/C=N/NC(=O)C(O)c2ccccc2)o1 (stereo not given)	none
CC(C)[C@@H]1CC[C@@H](C)C[C@H]1O	none (no result: eIF4H FP inh, PABP polyA inh, A3A deaminase, PHOSPHO1 block, A3G deaminase)
O=C(O)c1ccc(CSc2n[nH]c(-c3ccco3)n2)cc1	eIF4H FP inh 77.1, PABP polyA inh active, A3A deaminase 84.9 | APOBEC3A confirm 59.1 | UDG ctr A3A inactive
CCc1ccccc1NC(=O)C1CCN(C(=O)c2cccs2)CC1	none
CCOC(=O)c1ccc2c(c1)N(CC)C(=O)c1ccccc1S2	A3A deaminase 51.7 (no result: eIF4H FP inh, PABP polyA inh) | APOBEC3A confirm 72.4 | UDG ctr A3A inactive
COc1ccc(CCCC(=O)Nc2cc(C)ccc2OC)cc1	A3A deaminase 60 (no result: PHOSPHO1 block) | APOBEC3A confirm inactive
COc1cc(/C=C/c2cc[n+](C)cc2)ccc1OCC(=O)Nc1ccccc1	A3A deaminase 66 | APOBEC3A confirm 79 | UDG ctr A3A inactive
CC1(C)Cc2c(cnn2-c2ccc(F)cc2)C(NC(=O)CCN2CCCCC2=O)C1 (stereo not given)	none
C[N+](C)(C)CCN(Cc1ccc(Cl)cc1)c1ccccn1	PABP polyA inh active, A3A deaminase 58.2 | APOBEC3A confirm 67.8 | UDG ctr A3A inactive
CC(C)(C)OC(=O)C[C@@H]1C/C=C\C[C@H](CC(=O)NCCO)C(=O)N[C@@H](Cc2ccccc2)COC1=O	none (no result: eIF4H FP inh, PABP polyA inh, PHOSPHO1 block)
CS(=O)(=O)c1ccc(C(=O)N2CC(=O)Nc3ccccc32)cc1	A3A deaminase 54 | APOBEC3A confirm inactive
Cn1c(SCC(=O)N2CCOCC2)nnc1-c1ccccc1	A3A deaminase 54 | APOBEC3A confirm inactive
CCN(C(=O)COc1nc(C)cc(C)c1C#N)c1ccccc1	A3A deaminase 59 (no result: PHOSPHO1 block) | APOBEC3A confirm inactive
